Results reported in PubChem BioAssay AID504773 (Broad Institute, 2011).
Potency and affinity values are given separately. The source made the active and inactive calls.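 The calls were made as follows: active = polarization signal falls with dose and the fitted half-maximal concentration is at or below ten times the sample's top valid dose; inconclusive = flat curve at 30 to 70% inhibition, or poor fit; inactive = signal rises, flat within 30%, or potency beyond limit.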

Target: Golgi-associated PDZ and coiled-coil motif-containing protein (Homo sapiens) (UniProt Q9HD26)
Test: CAL PDZ peptide-binding inhibitors, dose response, biochemical, fluorescence polarization, Cerulean-tagged CAL PDZ, cherry-picks (AID 504773)

Row | SMILES | outcome
1 | COc1ccc(OC)c(S(=O)(=O)NCCCn2ccnc2)c1 | inactive
2 | O=C(NCc1ccccn1)c1ccc(NS(=O)(=O)c2ccccc2)cc1 | inactive
3 | CC(CCCC(C)(C)O)NC(=O)c1ccc(OC2CCN(C(=O)C3CC3)CC2)cc1 (stereo unspecified) | inactive
4 | C=CCOc1c(Cl)cc(CNn2cn[nH]c2=S)cc1OC | inactive
5 | O=C(CSc1nccc(=O)[nH]1)Nc1ccc(Oc2ccccc2)cc1 | inactive
6 | O=C1c2ccccc2C(=O)N1CSc1nnnn1-c1ccccc1 | inactive
7 | O=C(CN1CC[n+]2c(-c3cccs3)csc21)c1ccc(-c2ccccc2)cc1 | inactive
8 | COCC(=O)NNC(=O)c1ccc(OC)cc1 | inactive
9 | CCN(CC)CCC(=O)N1c2ccccc2CCc2ccc(NC(=O)OC(C)C)cc21 | inactive
10 | Cc1cccc(C(=O)Nc2ccc(C(=O)/C=C/c3ccncc3)cc2)c1 | inactive
11 | O=S(=O)(c1cccc2ccccc12)N1CCCCC1 | inactive
12 | O=C(COC(=O)CNC(=O)c1cccc([N+](=O)[O-])c1)NCc1ccco1 | inactive
13 | COc1ccc(/C=N/NC(=O)c2cccc(C(F)(F)F)c2)cc1 | inactive
14 | COc1ccc(N2CCN(C3CCCN(Cc4ccc(F)cc4)C3)CC2)cc1 (stereo unspecified) | inactive
15 | CN(CC1CCCO1)S(=O)(=O)c1ccc(C(=O)Nc2ccc([N+](=O)[O-])cc2)cc1 (stereo unspecified) | inactive
16 | CCOC(=O)/C=C/C(=O)OCC(=O)Nc1ccc([N+](=O)[O-])cc1 | inactive
17 | COc1cccc(CN2CCN(C3CSCCSC3)CC2CCO)c1 (stereo unspecified) | inactive
18 | O=C(NC1CCCN(Cc2ccc(Cl)cc2)C1)c1cccc(N2CCCC2=O)c1 (stereo unspecified) | inactive
19 | O=C(NCc1ccccc1Cl)C1CC(=O)N(Cc2ccccc2)C1 (stereo unspecified) | inactive

Row | SMILES | outcome
20 | COc1cc(C2NC(=O)NC(C)=C2C(=O)OC2CCCCC2)cc(Br)c1O (stereo unspecified) | inactive
21 | COc1ccc(/C=N/N2CCN(c3ccccc3OC)CC2)cc1Br | inactive
22 | Cc1cc(C)c(OCC(=O)OC(C)C(=O)NC2CC2)c(C)c1 (stereo unspecified) | inactive
23 | CCCn1nnnc1NCc1cc(Br)ccc1OC | inactive
24 | CC(C)(C)c1nn(-c2ccccc2)c2[nH]c(=O)c(C=O)cc12 | inactive
25 | CCOc1ccc(C(=O)NC2CC3CCCC(C2)N3Cc2ccccc2)cc1 (stereo unspecified) | inactive
26 | COc1cc(OC)cc(C(=O)N[C@H](C(=O)Nc2nc3ccc(S(C)(=O)=O)cc3s2)C(C)C)c1 | inactive
27 | CCC(C(=O)NN1C(=O)c2ccccc2C1=O)c1ccccc1 (stereo unspecified) | inactive
28 | Cc1cccc(N(Cc2cc(=O)[nH]c3ccccc23)C(=O)C(C)C)c1 | inactive
29 | C=CCNC(=O)CC1Nc2c3ccccc3nc(=S)n2C1=O (stereo unspecified) | inactive
30 | CC(C)(C)OC(=O)N[C@@H](Cc1c[nH]c2ccccc12)c1nnc(SCC(N)=O)o1 | inactive
31 | CC1CCC(NC(=O)C2CCN(c3cnccn3)CC2)CC1 (stereo unspecified) | inactive
32 | O=C1OC2(CCCCC2)OC(=O)C1=CNc1nc2ccccc2s1 | inactive
33 | Nc1ccc(N(CCO)CCO)cc1 | inactive
34 | CN(C(=O)CC1C(=O)NCCN1CC(c1ccccc1)c1ccccc1)C(C1CC1)C1CC1 (stereo unspecified) | inactive
35 | COC(=O)N/N=C/c1sc(N2CCCCC2)nc1-c1cccs1 | inactive
36 | COc1ccc(-c2nc3ccccc3o2)cc1OC | inactive
37 | CCNC(=S)N1CCc2cc(OC)c(OC)cc2C1COc1ccc(OC)cc1 (stereo unspecified) | inactive
38 | CC(c1ccccc1)N1CCN(C(=O)CCl)CC1 (stereo unspecified) | inactive

Row | SMILES | outcome
39 | CSc1ccc(CNCCCSc2ncccn2)cc1 | inactive
40 | CC(=O)Nc1ccc(N/C=C/C(=O)c2ccccc2)cc1 | inactive
41 | C[C@H](NC(=O)c1ccccc1Cl)C(=O)NCc1cccs1 | inactive
42 | COc1cccc(-c2cccc(NC(=O)C3CCN(Cc4ccc(CO)o4)CC3)c2)c1 | inactive
43 | O=C(NCc1cccnc1)/C(=C/c1ccc(-c2cccc(C(F)(F)F)c2)o1)NC(=O)c1ccccc1 | inactive
44 | COC(=O)CN1C(=O)N/C(=C/c2cc(Cl)c(OC)c(OC)c2)C1=O | inactive
45 | CC1=NN(C(N)=S)C(=O)C1N=Nc1ccc(Cl)cc1 (stereo unspecified) | inactive
46 | COc1ccc(CC(=O)N2CCC(CCC(=O)Nc3ccccc3)CC2)cc1 | inactive
47 | CN1CCN(c2ccccc2NC(=O)c2ccc(N3CCCC3)c([N+](=O)[O-])c2)CC1 | inactive
48 | Cc1cc(Cl)c(Cl)cc1S(=O)(=O)NCCCn1ccnc1 | inactive
49 | COc1ccc(CC(=O)NNC(=O)CCc2ccccc2)cc1OC | inactive
50 | Cc1cccc(Nc2nc(-c3ccc(F)cc3)cs2)n1 | inactive
51 | O=C(NCc1ccccn1)Nc1ccc(F)c(Cl)c1 | inactive
52 | Cc1cccc(N=Nc2c(O)[nH]c3ccc(F)cc23)c1 | inactive
53 | O=C(NCCc1ccccc1)C1CCC(=O)N(CCCN2CCCC2=O)C1 (stereo unspecified) | inactive
54 | S=C(NCCc1ccccc1)NC1CCC(NC(=S)NCCc2ccccc2)CC1 (stereo unspecified) | inactive
55 | COC(=O)CN1C(=O)C(O)=C(C(C)=O)C1c1ccc([N+](=O)[O-])cc1 (stereo unspecified) | inactive
56 | O=C(C=Cc1ccccc1)c1cc(Br)ccc1O | inactive
